Measured values published in publication PMC4336329 (PLoS ONE, 2015).
About 2,200 (0.71%) of roughly 310,000 compounds showed an effect of 50% or more. The effect is printed as a negative number. This is one part of a sample in which strong results are shown more often than they occur.

Each molecule was assayed against human ether-à-go-go-related gene (hERG) potassium channel (human, UniProt Q12809) (assay: primary screen, population patch clamp on CHO cells stably expressing hERG; higher = less effect of the substance).
Chain of human ether-à-go-go-related gene (hERG) potassium channel (Q12809 whole entry, looked up): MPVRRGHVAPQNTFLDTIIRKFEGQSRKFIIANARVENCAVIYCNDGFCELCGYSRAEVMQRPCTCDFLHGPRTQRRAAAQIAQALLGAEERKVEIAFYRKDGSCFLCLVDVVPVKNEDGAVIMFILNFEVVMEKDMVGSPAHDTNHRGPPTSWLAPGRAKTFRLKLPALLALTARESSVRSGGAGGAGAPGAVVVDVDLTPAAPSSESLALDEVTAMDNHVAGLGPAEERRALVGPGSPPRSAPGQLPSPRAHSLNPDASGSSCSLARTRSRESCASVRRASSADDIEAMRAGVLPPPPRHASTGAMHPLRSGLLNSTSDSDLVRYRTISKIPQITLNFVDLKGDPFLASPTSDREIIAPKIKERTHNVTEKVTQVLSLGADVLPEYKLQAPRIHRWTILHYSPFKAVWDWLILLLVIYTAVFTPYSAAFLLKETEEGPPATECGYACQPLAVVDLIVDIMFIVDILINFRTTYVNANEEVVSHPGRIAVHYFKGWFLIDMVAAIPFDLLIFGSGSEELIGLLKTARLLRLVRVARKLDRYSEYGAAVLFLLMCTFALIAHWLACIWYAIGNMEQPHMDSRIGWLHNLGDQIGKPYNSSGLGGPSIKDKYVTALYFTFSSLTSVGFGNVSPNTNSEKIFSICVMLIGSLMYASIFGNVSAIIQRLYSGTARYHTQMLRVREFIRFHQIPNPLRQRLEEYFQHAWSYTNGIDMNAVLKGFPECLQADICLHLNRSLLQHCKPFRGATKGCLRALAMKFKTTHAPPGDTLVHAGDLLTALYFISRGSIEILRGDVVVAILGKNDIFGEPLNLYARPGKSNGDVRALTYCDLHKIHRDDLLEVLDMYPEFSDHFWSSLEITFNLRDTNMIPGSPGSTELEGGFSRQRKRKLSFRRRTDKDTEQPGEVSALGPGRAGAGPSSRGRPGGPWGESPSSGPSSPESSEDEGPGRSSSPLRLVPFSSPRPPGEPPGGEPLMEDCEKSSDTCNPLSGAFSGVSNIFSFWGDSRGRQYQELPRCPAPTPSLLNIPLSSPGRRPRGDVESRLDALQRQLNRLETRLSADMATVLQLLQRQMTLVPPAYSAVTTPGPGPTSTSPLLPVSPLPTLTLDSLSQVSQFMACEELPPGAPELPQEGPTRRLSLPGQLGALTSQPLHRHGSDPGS

Row | Compound | hERG current change (%, negative = inhibition) at 1uM
1 | Cc1oc(-c2cccc(Cl)c2)nc1CN1CCCC(C(=O)NCc2ccco2)C1 (stereo not shown) | -45%
2 | O=C(CSc1nc2ccccc2c(=O)n1Cc1ccco1)NCc1ccco1 | -40.8%
3 | O=c1cc(CN2CCN(Cc3ccccc3)CC2)c2ccc(O)cc2o1 | -79.7%
4 | Cc1ccc(S(=O)(=O)N(C)N=O)cc1 | 19.1%
5 | NC(=O)c1nsc(C(=O)N(c2ccc(Cl)cc2)C(C(=O)NCC2CCCO2)c2cccs2)c1N (stereo not shown) | 10.7%
6 | Cc1occc1-c1nnc(SCC(=O)NC2CCCC2)n1-c1ccccc1 | 0.492%
7 | CCOC1(OCC)N=C(N)C2(C#N)C(c3cccc(OC)c3OC)C12C#N (stereo not shown) | 3.32%
8 | CCN(CC)S(=O)(=O)c1ccc2c(c1)N(CC(=O)Nc1ccc(NC(C)=O)cc1)C(=O)CO2 | 10.6%
9 | Oc1cnn(-c2ccccc2)c1 | 5.96%
10 | O=C(CCCN1CCC(n2c(=O)[nH]c3ccccc32)CC1)c1ccc(F)cc1 | -80.8%
11 | Cn1c2ccccc2c2nnc(SC3CCOC3=O)nc21 (stereo not shown) | 3.35%
12 | CCN(CC)C(=O)CSc1nc2c(sc(=S)n2-c2ccccc2)c(=O)n1Cc1ccco1 | -86.3%
13 | CCOC(=O)C1(Cc2ccccc2)CCN(Cc2cccc3nccnc23)CC1 | -10.3%
14 | CCN(CC)CCOC(=O)c1ccc(NC(=O)/C=C/c2cccs2)cc1.Cl | -53.5%
15 | CCOC(=O)c1ccc(S(=O)(=O)N2CCN(CC(O)COc3cccc(C(C)=O)c3)CC2)cc1.O=C(O)C(=O)O (stereo not shown) | 10%
16 | O=S(=O)(c1ccc2nc(-c3ccccc3)[nH]c2c1)N1CCN(c2ccc(Cl)cc2)CC1 | 5.61%
17 | CCOC(=O)C1(C)/C(=N/Nc2ccccc2)C(=O)C(=O)N1c1ccccc1 (stereo not shown) | -3.13%
18 | C#CCOCCOCCOCCNc1nc(N2CCN(C(=O)[C@H](CCC(=O)O)n3cc(C(N)Cc4ccc(O)cc4)nn3)CC2)nc(N2CCN(C(=O)[C@H](CCC(=O)O)n3cc(C(N)Cc4ccc(O)cc4)nn3)CC2)n1.Cl (stereo partly shown) | 12.3%
19 | Cc1nnc2ccc(-c3cccc(NC(=O)c4ccc(Cl)nc4)c3)nn12 | -1.98%
20 | O=C(NCCCN1CCOCC1)/C(=C/c1ccc(F)cc1)NC(=O)c1ccccc1 | -46.5%
21 | COc1cccc(CN2CCN(Cc3cc(OC)c(OC)cc3[N+](=O)[O-])CC2)c1.O=C(O)C(=O)O | -18.5%
22 | CC1CCN(CCCCOc2ccc([N+](=O)[O-])cc2)CC1 | -77.8%
23 | Cc1cccc(OCC(O)CN2CCN(CCN3C(=O)c4cccc5cccc(c45)C3=O)CC2)c1C (stereo not shown) | 15.1%
24 | O=C(c1ccc2c(c1)OCO2)C1CCCN(Cc2ccccc2OC(F)F)C1 (stereo not shown) | -16.9%
25 | Cc1ccc(Nc2nc(Cl)nc(NC(C)(C)C)n2)cc1 | 11.9%
26 | CCCCOc1ccc(CSc2nnc(C)n2N)cc1[N+](=O)[O-] | -2.42%

Row | Compound | hERG current change (%, negative = inhibition) at 1uM
27 | COc1ccc(CCNC(=O)COC(=O)/C=C/c2cccs2)cc1OC | 11.7%
28 | Cn1c(=O)[nH]c(=O)c2c1nc(CN1CCN(Cc3ccccc3)CC1)n2CC(N)=O | 6.48%
29 | O=C(Nc1ccc2c(c1)OCCO2)C1CCN(C(=O)c2ccc([N+](=O)[O-])cc2)CC1 | -16.3%
30 | CC(C)CC1NC(=O)N(CC(=O)NC2CCCc3ccccc32)C1=O (stereo not shown) | 9.38%
31 | Cc1ccc(-c2sc(C)nc2CC(=O)O)cc1 | 7.75%
32 | CCOC(=O)C1CCN(Cc2ccc(-c3ccccc3)cc2)CC1 | 8.54%
33 | Cn1c(-c2ccc(Br)cc2)cnc1NCc1ccc(C#N)cc1.O=C(O)C(=O)O | -77.2%
34 | CCOC(=O)C1(CCOc2ccccc2)CCN(Cc2ccc(OC)c(O)c2)CC1 | -88.3%
35 | CCOc1ccc(NC(=O)CN2CCN(Cc3c(F)cccc3F)CC2)cc1 | -50.7%
36 | CCOC(=O)C1CCN(C(=O)c2sc3ncnc(N4CCC(C)CC4)c3c2C)CC1 | -57.3%
37 | O=C(Cc1cccs1)NCc1cccc(Cl)c1 | 9.08%
38 | COc1ccccc1S(=O)(=O)Cc1ccc(C(=O)NCCN2CCCC2)o1 | 14.2%
39 | C[C@@H]1CN=C2N(CCNC(=O)CCC3CCCCC3)[C@H](Cc3ccc(O)cc3)CN21 | 7.9%
40 | Cc1cc(=O)nc2c3ccccc3n(CC(=O)NCCCN3CCCC3=O)n12 | 10.4%
41 | O=C(CC1Sc2ccccc2NC1=O)NNC(=O)Nc1ccc(Cl)cc1 (stereo not shown) | 9.26%
42 | O=C(NCCc1nc2ccccc2[nH]1)/C(=C/c1ccc2c(c1)OCO2)NC(=O)c1ccccc1 | -14.2%
43 | COc1ccc(N2CCN(C(=O)c3ccc(Br)cc3)CC2)c([N+](=O)[O-])c1 | -30.1%
44 | O=C(CCCSc1nc2ccccc2[nH]1)N1CCN(c2ccc([N+](=O)[O-])cc2)CC1 | -86.9%
45 | Cn1c(SCC(=O)Nc2cccc(F)c2)nnc1-c1cccnc1 | -6.1%
46 | CCOC(=O)c1cc2c(=O)n3ccccc3nc2n(CCCOC)c1=NC(=O)c1cccnc1 | -18.4%
47 | CCOC(=O)c1cc(S(=O)(=O)N2CCN(Cc3ccccc3)CC2)cn1C | 7.46%
48 | O=[N+]([O-])c1ccc(N2CCN(Cc3ccc4c(c3)OCO4)CC2)nc1 | -29.2%
49 | CCN1CCN(c2cc(C)c3cc(NC(=S)N(CC)CC)ccc3n2)CC1 | -8.83%
50 | O=C1CC2(CCN(C(=O)c3cccc(Cl)c3)CC2)Oc2ccccc21 | -46.6%
51 | O=C(O)c1cncc(Br)c1 | 8.7%
52 | CCc1nc2scc(-c3ccccc3)c2c(=O)n1N | 2.81%
